Measured values reported in ChEMBL document CHEMBL2218924, “A broad activity screen in support of a chemogenomic map for kinase signalling research and drug discovery” (Biochem J, 2013).

What was measured:
[1] = biological target: BDNF/NT-3 growth factors receptor (Homo sapiens) (UniProt Q16620); conditions: at 10 µM
[2] = biological target: T1, Tyrosine-protein kinase TXK (Homo sapiens) (UniProt P42681); conditions: at 1 µM
T1 sequence (whole entry): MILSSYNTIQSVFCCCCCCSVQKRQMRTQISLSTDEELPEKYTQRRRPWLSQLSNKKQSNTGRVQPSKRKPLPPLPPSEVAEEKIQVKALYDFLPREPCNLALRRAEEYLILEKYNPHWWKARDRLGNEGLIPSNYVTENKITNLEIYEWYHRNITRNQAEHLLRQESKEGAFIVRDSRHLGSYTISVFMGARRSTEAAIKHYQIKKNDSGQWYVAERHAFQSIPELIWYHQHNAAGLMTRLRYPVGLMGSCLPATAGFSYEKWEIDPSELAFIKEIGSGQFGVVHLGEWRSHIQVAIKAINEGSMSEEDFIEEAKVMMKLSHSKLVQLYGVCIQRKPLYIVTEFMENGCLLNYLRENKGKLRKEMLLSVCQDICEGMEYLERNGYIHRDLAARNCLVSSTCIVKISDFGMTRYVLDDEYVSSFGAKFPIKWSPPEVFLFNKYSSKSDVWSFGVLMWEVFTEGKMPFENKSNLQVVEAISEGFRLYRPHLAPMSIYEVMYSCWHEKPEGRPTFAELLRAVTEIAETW

[3] = biological target: T1, Tyrosine-protein kinase TXK (Homo sapiens); conditions: at 10 µM
[4] = biological target: T2, Serine/threonine-protein kinase ULK3 (Homo sapiens) (UniProt Q6PHR2); conditions: at 10 µM
T2 sequence (whole entry): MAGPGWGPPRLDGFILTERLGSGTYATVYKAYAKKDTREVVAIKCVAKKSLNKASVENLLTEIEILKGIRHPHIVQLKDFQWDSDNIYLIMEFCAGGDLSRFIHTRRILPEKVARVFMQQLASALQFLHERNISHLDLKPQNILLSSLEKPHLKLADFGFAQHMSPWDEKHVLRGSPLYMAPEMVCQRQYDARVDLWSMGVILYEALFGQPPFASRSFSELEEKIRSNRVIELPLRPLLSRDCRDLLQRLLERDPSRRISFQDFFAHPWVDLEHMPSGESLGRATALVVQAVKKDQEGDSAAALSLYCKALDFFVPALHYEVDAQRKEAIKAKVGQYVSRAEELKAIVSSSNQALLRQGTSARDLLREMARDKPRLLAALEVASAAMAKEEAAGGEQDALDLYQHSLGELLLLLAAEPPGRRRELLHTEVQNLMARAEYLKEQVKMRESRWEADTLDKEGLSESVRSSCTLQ

[5] = biological target: Serine/threonine-protein kinase WNK2 (Homo sapiens) (UniProt Q9Y3S1); conditions: at 10 µM
[6] = biological target: Serine/threonine-protein kinase WNK3 (Homo sapiens) (UniProt Q9BYP7); conditions: at 1 µM
[7] = biological target: Serine/threonine-protein kinase WNK3 (Homo sapiens) (UniProt Q9BYP7); conditions: at 10 µM
[8] = biological target: Death-associated protein kinase 3 (Homo sapiens) (UniProt O43293); conditions: at 1 µM
[9] = biological target: Death-associated protein kinase 3 (Homo sapiens) (UniProt O43293); conditions: at 10 µM
[10] = biological target: RAF proto-oncogene serine/threonine-protein kinase (Homo sapiens) (UniProt P04049); conditions: at 1 µM
[11] = biological target: RAF proto-oncogene serine/threonine-protein kinase (Homo sapiens) (UniProt P04049); conditions: at 10 µM
[12] = biological target: T3, Serine/threonine-protein kinase ULK2 (Homo sapiens) (UniProt Q8IYT8); conditions: at 10 µM
T3 sequence (whole entry): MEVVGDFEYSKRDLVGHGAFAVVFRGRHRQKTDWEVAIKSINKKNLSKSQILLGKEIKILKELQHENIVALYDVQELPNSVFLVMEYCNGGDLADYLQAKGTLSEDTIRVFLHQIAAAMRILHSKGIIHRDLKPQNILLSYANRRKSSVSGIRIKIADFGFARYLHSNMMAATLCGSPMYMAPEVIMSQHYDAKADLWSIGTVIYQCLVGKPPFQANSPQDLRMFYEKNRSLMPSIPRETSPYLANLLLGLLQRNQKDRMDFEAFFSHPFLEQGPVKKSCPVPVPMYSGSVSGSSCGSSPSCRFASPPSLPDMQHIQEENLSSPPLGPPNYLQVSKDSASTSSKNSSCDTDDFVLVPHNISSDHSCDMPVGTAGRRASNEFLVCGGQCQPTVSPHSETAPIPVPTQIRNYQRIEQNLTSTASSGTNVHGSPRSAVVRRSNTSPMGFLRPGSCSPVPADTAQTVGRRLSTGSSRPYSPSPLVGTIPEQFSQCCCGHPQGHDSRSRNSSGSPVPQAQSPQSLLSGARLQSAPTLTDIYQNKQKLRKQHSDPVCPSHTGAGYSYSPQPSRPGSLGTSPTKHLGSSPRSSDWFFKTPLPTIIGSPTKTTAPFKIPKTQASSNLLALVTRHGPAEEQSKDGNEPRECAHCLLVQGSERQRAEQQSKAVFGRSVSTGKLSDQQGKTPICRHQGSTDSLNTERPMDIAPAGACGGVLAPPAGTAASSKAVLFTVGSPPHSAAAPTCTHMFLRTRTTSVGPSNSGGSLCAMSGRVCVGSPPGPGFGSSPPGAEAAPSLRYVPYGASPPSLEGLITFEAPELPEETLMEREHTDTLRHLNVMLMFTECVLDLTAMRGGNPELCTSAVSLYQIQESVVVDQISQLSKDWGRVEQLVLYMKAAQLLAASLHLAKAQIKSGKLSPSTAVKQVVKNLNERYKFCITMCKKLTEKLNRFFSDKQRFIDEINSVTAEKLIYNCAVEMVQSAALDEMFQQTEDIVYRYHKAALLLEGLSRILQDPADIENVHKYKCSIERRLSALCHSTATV

[13] = biological target: T2, Serine/threonine-protein kinase ULK3 (Homo sapiens); conditions: at 1 µM
[14] = biological target: Serine/threonine-protein kinase VRK2 (Homo sapiens) (UniProt Q86Y07); conditions: at 1 µM
[15] = biological target: Serine/threonine-protein kinase VRK2 (Homo sapiens) (UniProt Q86Y07); conditions: at 10 µM
[16] = biological target: Serine/threonine-protein kinase WNK2 (Homo sapiens) (UniProt Q9Y3S1); conditions: at 1 µM
[17] = biological target: Tyrosine-protein kinase Yes (Homo sapiens) (UniProt P07947); conditions: at 10 µM
[18] = biological target: T4, Tyrosine-protein kinase ZAP-70 (Homo sapiens) (UniProt P43403); conditions: at 1 µM
T4 sequence (whole entry): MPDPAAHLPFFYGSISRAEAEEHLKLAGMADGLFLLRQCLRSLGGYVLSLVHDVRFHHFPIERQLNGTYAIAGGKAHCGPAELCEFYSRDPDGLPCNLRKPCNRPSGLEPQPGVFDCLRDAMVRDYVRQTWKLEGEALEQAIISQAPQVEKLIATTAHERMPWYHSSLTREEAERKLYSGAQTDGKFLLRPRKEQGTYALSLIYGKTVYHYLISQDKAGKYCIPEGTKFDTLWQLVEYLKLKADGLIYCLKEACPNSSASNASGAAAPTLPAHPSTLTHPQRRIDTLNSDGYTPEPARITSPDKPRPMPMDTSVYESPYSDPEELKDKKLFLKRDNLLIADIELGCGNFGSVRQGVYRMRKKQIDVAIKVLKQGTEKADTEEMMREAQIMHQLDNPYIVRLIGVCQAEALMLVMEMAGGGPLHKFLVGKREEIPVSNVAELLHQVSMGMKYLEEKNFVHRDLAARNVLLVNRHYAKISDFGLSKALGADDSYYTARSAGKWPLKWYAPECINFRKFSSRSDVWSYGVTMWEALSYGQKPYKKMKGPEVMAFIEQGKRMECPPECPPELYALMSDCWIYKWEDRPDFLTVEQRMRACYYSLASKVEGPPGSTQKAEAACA

[19] = biological target: T3, Serine/threonine-protein kinase ULK2 (Homo sapiens); conditions: at 1 µM
[20] = biological target: Tyrosine-protein kinase Yes (Homo sapiens) (UniProt P07947); conditions: at 1 µM

Serine/threonine-protein kinase WNK2 (Homo sapiens), sequence (Q9Y3S1 whole entry): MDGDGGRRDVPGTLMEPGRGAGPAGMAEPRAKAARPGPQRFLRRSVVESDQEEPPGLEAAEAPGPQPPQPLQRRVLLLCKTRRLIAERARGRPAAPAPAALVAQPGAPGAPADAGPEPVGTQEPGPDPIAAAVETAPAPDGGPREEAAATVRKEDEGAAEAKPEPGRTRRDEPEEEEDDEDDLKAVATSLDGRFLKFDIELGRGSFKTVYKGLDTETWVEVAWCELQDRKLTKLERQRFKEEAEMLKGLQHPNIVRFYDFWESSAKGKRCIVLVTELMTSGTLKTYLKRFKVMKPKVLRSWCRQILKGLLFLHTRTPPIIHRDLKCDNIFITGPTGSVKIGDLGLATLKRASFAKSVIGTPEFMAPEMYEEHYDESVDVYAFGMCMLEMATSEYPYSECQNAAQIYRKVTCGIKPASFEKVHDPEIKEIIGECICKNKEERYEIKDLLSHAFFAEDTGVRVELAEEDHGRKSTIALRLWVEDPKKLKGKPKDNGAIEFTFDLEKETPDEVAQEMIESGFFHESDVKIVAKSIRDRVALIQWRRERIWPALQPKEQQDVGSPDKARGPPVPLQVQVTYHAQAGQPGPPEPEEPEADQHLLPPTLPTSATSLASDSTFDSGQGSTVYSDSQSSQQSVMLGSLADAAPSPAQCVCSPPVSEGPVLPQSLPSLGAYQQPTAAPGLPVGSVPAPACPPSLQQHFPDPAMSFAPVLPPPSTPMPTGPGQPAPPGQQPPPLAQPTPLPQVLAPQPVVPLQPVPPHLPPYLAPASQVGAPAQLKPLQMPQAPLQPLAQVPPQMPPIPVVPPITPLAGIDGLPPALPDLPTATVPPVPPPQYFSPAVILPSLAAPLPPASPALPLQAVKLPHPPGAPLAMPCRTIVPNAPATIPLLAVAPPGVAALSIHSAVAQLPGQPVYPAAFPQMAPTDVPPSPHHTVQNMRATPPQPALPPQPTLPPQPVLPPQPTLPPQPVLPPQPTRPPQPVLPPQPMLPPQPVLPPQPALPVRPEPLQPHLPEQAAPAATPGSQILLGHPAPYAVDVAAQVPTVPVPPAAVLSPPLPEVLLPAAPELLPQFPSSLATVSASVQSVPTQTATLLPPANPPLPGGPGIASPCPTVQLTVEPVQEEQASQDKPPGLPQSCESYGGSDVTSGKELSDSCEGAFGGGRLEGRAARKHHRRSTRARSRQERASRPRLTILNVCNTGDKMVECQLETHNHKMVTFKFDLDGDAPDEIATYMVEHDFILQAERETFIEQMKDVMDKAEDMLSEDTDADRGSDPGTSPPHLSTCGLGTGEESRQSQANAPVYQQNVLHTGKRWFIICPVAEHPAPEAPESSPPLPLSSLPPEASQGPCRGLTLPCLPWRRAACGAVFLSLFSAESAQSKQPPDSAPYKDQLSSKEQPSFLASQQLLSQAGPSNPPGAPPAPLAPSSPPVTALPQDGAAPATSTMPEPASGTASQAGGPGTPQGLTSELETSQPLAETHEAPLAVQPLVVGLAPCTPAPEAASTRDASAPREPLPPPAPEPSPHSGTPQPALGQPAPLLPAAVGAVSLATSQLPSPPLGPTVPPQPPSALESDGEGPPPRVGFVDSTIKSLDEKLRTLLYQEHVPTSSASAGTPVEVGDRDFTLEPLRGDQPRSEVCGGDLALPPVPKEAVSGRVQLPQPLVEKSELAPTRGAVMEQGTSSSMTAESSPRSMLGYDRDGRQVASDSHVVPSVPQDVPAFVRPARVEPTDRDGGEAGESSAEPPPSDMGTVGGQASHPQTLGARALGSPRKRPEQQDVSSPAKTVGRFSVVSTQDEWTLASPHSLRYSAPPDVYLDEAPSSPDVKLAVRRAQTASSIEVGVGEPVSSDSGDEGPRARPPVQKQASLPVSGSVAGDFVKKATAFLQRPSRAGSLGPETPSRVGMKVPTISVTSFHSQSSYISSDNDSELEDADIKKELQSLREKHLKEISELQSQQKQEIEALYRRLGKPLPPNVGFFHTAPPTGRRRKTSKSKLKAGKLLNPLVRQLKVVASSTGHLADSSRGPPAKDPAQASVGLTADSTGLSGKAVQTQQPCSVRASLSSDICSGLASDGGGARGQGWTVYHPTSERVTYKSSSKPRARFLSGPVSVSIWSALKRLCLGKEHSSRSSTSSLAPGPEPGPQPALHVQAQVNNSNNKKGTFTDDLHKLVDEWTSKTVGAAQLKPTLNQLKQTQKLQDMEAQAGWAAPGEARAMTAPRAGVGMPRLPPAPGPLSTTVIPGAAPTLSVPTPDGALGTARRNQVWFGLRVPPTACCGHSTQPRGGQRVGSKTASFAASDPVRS
Tyrosine-protein kinase Yes (Homo sapiens), sequence (P07947 2-543 limits assumed): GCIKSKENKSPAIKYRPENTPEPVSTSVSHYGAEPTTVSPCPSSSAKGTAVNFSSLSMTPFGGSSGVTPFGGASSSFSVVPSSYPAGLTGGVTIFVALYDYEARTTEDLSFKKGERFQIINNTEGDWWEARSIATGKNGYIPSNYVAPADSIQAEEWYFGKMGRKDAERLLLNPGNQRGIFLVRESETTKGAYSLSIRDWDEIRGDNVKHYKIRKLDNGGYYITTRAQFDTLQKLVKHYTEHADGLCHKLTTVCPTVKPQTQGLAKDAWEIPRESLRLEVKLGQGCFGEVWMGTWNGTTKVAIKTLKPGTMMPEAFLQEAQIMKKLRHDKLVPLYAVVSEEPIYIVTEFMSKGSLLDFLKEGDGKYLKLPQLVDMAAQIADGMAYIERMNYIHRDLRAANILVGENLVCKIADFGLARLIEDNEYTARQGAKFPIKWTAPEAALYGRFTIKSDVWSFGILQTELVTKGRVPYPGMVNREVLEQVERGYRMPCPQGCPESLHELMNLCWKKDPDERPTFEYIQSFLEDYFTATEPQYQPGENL
Serine/threonine-protein kinase VRK2 (Homo sapiens), sequence (Q86Y07 whole entry): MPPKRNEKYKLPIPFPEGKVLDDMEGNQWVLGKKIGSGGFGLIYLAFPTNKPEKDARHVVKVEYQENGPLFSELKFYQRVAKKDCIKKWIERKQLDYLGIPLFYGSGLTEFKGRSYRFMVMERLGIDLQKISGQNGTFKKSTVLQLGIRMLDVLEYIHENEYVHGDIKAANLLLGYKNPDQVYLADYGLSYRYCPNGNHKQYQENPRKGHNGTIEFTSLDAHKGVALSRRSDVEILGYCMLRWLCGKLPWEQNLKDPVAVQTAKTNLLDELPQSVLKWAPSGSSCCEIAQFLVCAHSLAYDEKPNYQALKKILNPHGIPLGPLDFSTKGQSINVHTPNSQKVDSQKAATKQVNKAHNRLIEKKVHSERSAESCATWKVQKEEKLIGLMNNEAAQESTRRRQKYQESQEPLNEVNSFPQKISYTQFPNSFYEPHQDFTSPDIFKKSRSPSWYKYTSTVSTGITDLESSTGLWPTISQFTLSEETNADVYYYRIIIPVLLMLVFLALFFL
Death-associated protein kinase 3 (Homo sapiens), sequence (O43293 whole entry, looked up): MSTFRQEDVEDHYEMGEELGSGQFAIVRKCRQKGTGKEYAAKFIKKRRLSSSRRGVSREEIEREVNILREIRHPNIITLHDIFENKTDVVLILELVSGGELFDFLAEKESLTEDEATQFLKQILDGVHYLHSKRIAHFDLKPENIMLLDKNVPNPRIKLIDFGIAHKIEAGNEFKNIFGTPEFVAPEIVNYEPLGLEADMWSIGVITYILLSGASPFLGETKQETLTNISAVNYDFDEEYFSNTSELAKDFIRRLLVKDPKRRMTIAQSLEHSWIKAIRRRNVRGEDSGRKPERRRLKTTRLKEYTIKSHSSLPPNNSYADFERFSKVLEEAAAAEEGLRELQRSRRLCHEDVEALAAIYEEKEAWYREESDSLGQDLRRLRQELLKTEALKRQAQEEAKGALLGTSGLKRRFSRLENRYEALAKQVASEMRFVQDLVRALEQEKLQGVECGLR
RAF proto-oncogene serine/threonine-protein kinase (Homo sapiens), sequence (P04049 whole entry): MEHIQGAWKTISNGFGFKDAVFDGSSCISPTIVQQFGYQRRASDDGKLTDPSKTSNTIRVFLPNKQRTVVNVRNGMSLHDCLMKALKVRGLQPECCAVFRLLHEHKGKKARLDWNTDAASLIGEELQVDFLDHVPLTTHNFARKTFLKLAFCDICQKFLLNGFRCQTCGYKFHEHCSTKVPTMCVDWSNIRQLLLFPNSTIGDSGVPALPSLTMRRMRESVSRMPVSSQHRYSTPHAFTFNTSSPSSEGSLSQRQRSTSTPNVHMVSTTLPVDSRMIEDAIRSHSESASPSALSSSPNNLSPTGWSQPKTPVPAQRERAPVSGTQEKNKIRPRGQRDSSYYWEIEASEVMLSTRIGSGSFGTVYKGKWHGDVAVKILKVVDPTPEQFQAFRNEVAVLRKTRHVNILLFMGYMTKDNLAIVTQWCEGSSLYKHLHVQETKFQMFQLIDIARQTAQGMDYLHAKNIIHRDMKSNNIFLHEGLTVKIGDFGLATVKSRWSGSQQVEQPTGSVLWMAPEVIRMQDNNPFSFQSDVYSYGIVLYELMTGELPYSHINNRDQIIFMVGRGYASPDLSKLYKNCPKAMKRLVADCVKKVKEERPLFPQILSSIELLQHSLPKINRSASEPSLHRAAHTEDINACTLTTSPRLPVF

SMILES	residual activity [1] [%]	residual activity [2] [%]	residual activity [3] [%]	residual activity [4] [%]	residual activity [5] [%]	residual activity [6]	residual activity [7] [%]	residual activity [8] [%]	residual activity [9] [%]	residual activity [10] [%]	residual activity [11] [%]	residual activity [12] [%]	residual activity [13] [%]	residual activity [14]	residual activity [15] [%]	residual activity [16]	residual activity [17] [%]	residual activity [18] [%]	residual activity [19] [%]	residual activity [20] [%]
COc1cc2ncc(-c3ccccc3)nc2cc1OC	37	96	73	86	94	126% (inactive)	95	96	100	99	86									
Cn1nc2c3c(cccc31)C(=O)c1ccccc1-2	66	82	61	84	89	95% (inactive)	67	77	82	80	72	104	89	92% (inactive)	77	93% (inactive)	95	92		
COc1cc2ncnc(N3CCN(C(=O)Nc4ccc(Oc5ccccc5)cc4)CC3)c2cc1OC	44	108	119	90	48	80% (inactive)	58	105	144	78	93	100	97	94% (inactive)	86	84% (inactive)	105	102	100	103
CO[C@H]1C[C@@H]2CC[C@@H](C)[C@@](O)(O2)C(=O)C(=O)N2CCCC[C@H]2C(=O)O[C@H]([C@H](C)C[C@@H]2CC[C@@H](O)[C@H](OC)C2)CC(=O)[C@H](C)/C=C(\C)[C@@H](O)[C@@H](OC)C(=O)[C@H](C)C[C@H](C)/C=C/C=C/C=C/1C		109	111	94	94	107% (inactive)	111	116	141	73	108	98	100	97% (inactive)	97	96% (inactive)		104	91	103
N#CC(C#N)=C(N)/C(C#N)=C/c1ccc(O)cc1	116	78	67	92	83	96% (inactive)	75			92	88		100	100% (inactive)	94		93	128		
Nc1nc(Nc2ccc(S(N)(=O)=O)cc2)nn1C(=S)Nc1c(F)cccc1F	0	71	32	1		77% (inactive)	64	90	78	82	26	0	0	84% (inactive)	37		2	124	4	3
C[C@@H](N)[C@H]1CC[C@H](C(=O)Nc2ccncc2)CC1	99	100	94	68	90	106% (inactive)	102	101	99	100	108	39	95	96% (inactive)		95% (inactive)	94	92	85	108
CC(=O)c1ccc(N2CCOCC2)cc1O	108	85	86	90	94	104% (inactive)	104	106	97	83	97	90	106	107% (inactive)	96			84	106	
Cc1cccc(-c2[nH]c(C(C)(C)C)nc2-c2ccc3c(c2)OCO3)n1			98	96	84	89% (inactive)	89			82	71	94	104	105% (inactive)	71	106% (inactive)	44			103
Ic1cccc(CSc2nnc(-c3ccncc3)o2)c1	28	75	81	92	83	89% (inactive)	89	107	105	77	64		86	92% (inactive)	79	87% (inactive)	84	101	98	96
CO[C@@H]1[C@H](N(C)C(=O)c2ccccc2)C[C@H]2O[C@]1(C)n1c3ccccc3c3c4c(c5c6ccccc6n2c5c31)C(=O)NC4	-12	82	69	5	60	91% (inactive)	76	56	59	80	90	76	17	99% (inactive)	94	90% (inactive)	4	70		5
COc1cc2ncnc(Nc3ccc(O)c(Br)c3)c2cc1OC	87	81	46	50	70	87% (inactive)	77	83	58	64	38	76	91	83% (inactive)	56	96% (inactive)	2	144	89	25
CCOc1cc2ncnc(Nc3cccc(Br)c3)c2cc1OCC	88	75	24	71	79	99% (inactive)	86	91	96	84	71	78	96	99% (inactive)	74	102% (inactive)	2	122	94	17
c1ccc(-c2n[nH]cc2-c2ccnc3ccccc23)nc1			64	98	88	97% (inactive)	91		96	81	51	97	100	95% (inactive)	67	105% (inactive)	53			98
